SMN2 splice up = enhancers of SMN2 splice variant expression. HEK293 SMN2-luciferase splicing reporter, luminescence, 30-36 h. Potency, µM (doses to about 46.1 µM), hits mostly activators. actives 2.8% (n = 210,000). AID 1458; note: nearly all actives have a fitted effect of over 55% in size
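HEK293 cells carry an SMN2 minigene-luciferase reporter in which exon 7 inclusion puts luciferase in frame. Cells were seeded at 2000 cells/well, attached for 10-12 hours, then exposed to compounds for 30-36 hours at 37C before ONE-Glo luminescence.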
Rab9 promoter act = Rab9 promoter activation | actives 2.8% (n = 320,000) | Huh7 Rab9 promoter-luciferase reporter, luminescence, 24 h | Potency, µM (series often up to 9.22 µM), usual class: activators; note: nearly all actives have a fitted effect of over 60% in size
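Luminescence read-out: Huh7 cells stably expressing Rab9-luciferase, treated 24 h with compound at 37 °C, then lysed with luciferase reagent for 10 min at ambient before reading.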
ELG1 repair inh = ELG1-dependent DNA repair inhibition; HEK293T ELG1-luciferase reporter, luminescence, 16 h; DNA damage induced by 5-fluorouridine; AID 504467; Potency, µM (highest dose often 46.1 µM), most hits filed as inhibitors; actives 2.3% (n = 330,000); note: nearly all actives have a fitted effect of over 55% in size
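In this reporter screen, reduction of luminescence relative to DMSO vehicle indicated activity. Compounds and 5-fluorouridine were added together to 2,000 cells per well, incubated for 16 hr at 37 °C, then developed with ONE-Glo.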
NPC1 prom act = activates the NPC1 promoter; Huh7 NPC1 promoter luciferase reporter, 24 h; AID 485313; Potency, µM (doses to about 9.22 µM), actives largely listed as activators; actives 2.4% (n = 320,000); note: nearly all actives have a fitted effect of over 60% in size
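Huh7 cells stably carrying NPC1 promoter–luciferase, plated in Opti-MEM with 10% FBS for 2 h, were exposed to compound in DMSO for 24 h at 37 °C; luciferase reagent was added for 10 min and luminescence read.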
ELG1 genotox = inducers of genotoxicity in HEK293T ELG1-luciferase cells; Potency, µM (titrated, usually from 46 µM), actives largely listed as activators; actives 1.3% (n = 330,000); HEK293T ELG1-luciferase reporter, luminescence, 16 h; note: nearly all actives have a fitted effect of over 60% in size
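Reporter readout depends on ELG1 protein level, which increases with genetic stress. After 16 hr compound exposure at 37 °C, luciferase activity was quantified using ONE-Glo.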
FLuc modulator = firefly luciferase modulation, counter-screen for miR-21 project; actives 6.9% (n = 360,000); P08659; Potency, µM (doses to about 57.5 µM), hits mostly inhibitors; purified FLuc, Km substrates, luminescence inhibition; AID 588342; note: nearly all actives have a fitted effect of over 55% in size
Target sequence (P08659 whole entry, looked up): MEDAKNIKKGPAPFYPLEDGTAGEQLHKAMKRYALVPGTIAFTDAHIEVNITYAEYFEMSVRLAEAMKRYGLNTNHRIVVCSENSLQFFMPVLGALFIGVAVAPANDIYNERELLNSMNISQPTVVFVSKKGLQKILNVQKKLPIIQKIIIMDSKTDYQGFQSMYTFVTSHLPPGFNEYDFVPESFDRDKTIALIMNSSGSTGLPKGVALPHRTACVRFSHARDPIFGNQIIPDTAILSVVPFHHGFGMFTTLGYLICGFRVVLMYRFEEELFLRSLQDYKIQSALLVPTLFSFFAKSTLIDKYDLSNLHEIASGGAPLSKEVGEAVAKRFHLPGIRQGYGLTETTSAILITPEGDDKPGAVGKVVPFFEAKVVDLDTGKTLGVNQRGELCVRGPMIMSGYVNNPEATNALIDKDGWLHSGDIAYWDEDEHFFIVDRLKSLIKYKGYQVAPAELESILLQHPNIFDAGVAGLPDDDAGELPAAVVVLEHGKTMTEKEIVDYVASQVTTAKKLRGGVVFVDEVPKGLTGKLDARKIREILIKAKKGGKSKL
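Biochemical qHTS of compounds, final roughly 60 µM downward over six points, against 10 nM purified firefly luciferase using Km concentrations of substrates (10 uM D-luciferin, 10 uM ATP) in Tris acetate pH 7.5 buffer; luminescence output.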
Numbers stand for hits; [ ] = remark or other dose. Sampled rows, rich in hits. Any-hit rate of the full collection: about 9.2%. Calls come from the whole dose curve; as a rule, active = well fitted curve in the direction sought with a large enough effect; inconclusive = small, poorly fitted or top-dose-only effect, or another doubt; inactive = no such curve, though single readings can be large; an effect the other way counts as inactive or inconclusive.

Results for O=C1C2C3C=CC(C3)C2C(=O)N1c1ccc2ccccc2n1 (configuration not stated) ?
SMN2 splice up: inactive; Rab9 promoter act: inactive; ELG1 repair inh: inactive; NPC1 prom act: inactive; ELG1 genotox: inactive; FLuc modulator: inconclusive

Results for CCN(CC)S(=O)(=O)c1ccc(N2CCN(S(=O)(=O)c3ccc4c(c3)OCCO4)CC2)nc1 ?
SMN2 splice up: inactive; Rab9 promoter act: inactive; ELG1 repair inh: 9.2µM; NPC1 prom act: inactive; ELG1 genotox: inactive; FLuc modulator: inactive

What do the screens show for `COc1cccc(-c2cc(C(=O)NCc3cccs3)no2)c1`?
Rab9 promoter act: 3.2µM; ELG1 repair inh: inconclusive; NPC1 prom act: 3.2µM; ELG1 genotox: 23µM; FLuc modulator: 4.8µM

Results for Cc1ccccc1-c1cc(-c2ccccc2O)n[nH]1 ?
SMN2 splice up: 25.1µM; Rab9 promoter act: 3.16µM; ELG1 repair inh: inconclusive; NPC1 prom act: inactive; ELG1 genotox: inconclusive; FLuc modulator: inconclusive

What do the screens show for `CC(C)=CC1C(CO)C1(C)C` (configuration not stated)?
SMN2 splice up: inactive

Results for CCN(CC(=O)N1CCOCC1)S(=O)(=O)c1cc(Cl)ccc1Cl ?
Rab9 promoter act: inactive; ELG1 repair inh: inactive; NPC1 prom act: inactive; ELG1 genotox: inactive; FLuc modulator: inactive

Results for COc1ccc(/C=N/Nc2nc3ccccc3o2)cc1O ?
SMN2 splice up: inconclusive; Rab9 promoter act: inconclusive; ELG1 repair inh: inconclusive; NPC1 prom act: inconclusive; ELG1 genotox: 0.92µM; FLuc modulator: 0.95µM

Results for CCN1C(=O)/C(=C/C2=Cc3ccccc3OC2C)SC1=S (configuration not stated) ?
Rab9 promoter act: inactive; ELG1 repair inh: inactive; NPC1 prom act: inactive; ELG1 genotox: inactive; FLuc modulator: 13µM

How did CN(C)c1nc(N(C)C)nc(N(C#N)CN2C(=O)c3ccccc3S2(=O)=O)n1 do in these assays?
SMN2 splice up: inactive; Rab9 promoter act: inactive; ELG1 repair inh: inactive; NPC1 prom act: inactive; ELG1 genotox: inactive; FLuc modulator: inactive

Results for Cc1[nH]c2ccccc2c1/C=N/NC(=O)c1cccs1 ?
SMN2 splice up: inconclusive; Rab9 promoter act: inactive; ELG1 repair inh: inconclusive; NPC1 prom act: inactive; ELG1 genotox: inconclusive; FLuc modulator: 26.9µM

Results for CC(=O)NC1C(=O)N(CCN2CCOCC2)c2ccc(C)cc21 (configuration not stated) ?
Rab9 promoter act: inactive; ELG1 repair inh: inactive; NPC1 prom act: inactive; ELG1 genotox: inactive; FLuc modulator: 21µM

How did CC(C)(C)OC(=O)C[C@H]1C/C=C\C[C@@H](CC(=O)N[C@@H](CO)Cc2ccccc2)C(=O)NC[C@@H](c2ccccc2)OC1=O do in these assays?
ELG1 repair inh: inconclusive; ELG1 genotox: inactive

How did COc1cc(C(=O)O/N=C(\N)c2ccc([N+](=O)[O-])cc2)cc(OC)c1OC do in these assays?
SMN2 splice up: inactive; Rab9 promoter act: inactive; ELG1 repair inh: inconclusive; NPC1 prom act: inactive; ELG1 genotox: inactive; FLuc modulator: inactive

How did CC(C)c1ccccc1N=C1SCCCN1C(=O)c1cccc(N2C(=O)CCC2=O)c1 do in these assays?
Rab9 promoter act: inactive; ELG1 repair inh: inactive; NPC1 prom act: inactive; ELG1 genotox: inactive; FLuc modulator: inactive

Results for CC1(C)C(=O)OC(/C=C/c2cccc([N+](=O)[O-])c2)C(C)(C)C1=O (configuration not stated) ?
Rab9 promoter act: inactive; ELG1 repair inh: inactive; NPC1 prom act: inactive; ELG1 genotox: inactive; FLuc modulator: inactive

Results for CC1Cc2ccccc2N1CC(=O)Nc1ccc(S(=O)(=O)N(C)C)cc1 (configuration not stated) ?
Rab9 promoter act: inactive; ELG1 repair inh: inconclusive; NPC1 prom act: inactive; ELG1 genotox: inactive; FLuc modulator: inactive

What do the screens show for `Cc1ccc(C(=O)OCC(=O)c2ccc(CC(=O)N3CCOCC3)s2)cc1C`?
Rab9 promoter act: inactive; ELG1 repair inh: inactive; NPC1 prom act: inactive; ELG1 genotox: inactive; FLuc modulator: 23.9µM

What do the screens show for `O=C(COc1cc(F)ccc1[N+](=O)[O-])Nc1ccc2c(c1)OCO2`?
Rab9 promoter act: inactive; ELG1 repair inh: inconclusive; NPC1 prom act: inactive; ELG1 genotox: inactive; FLuc modulator: inconclusive

Results for Cc1noc(C)c1C(=O)N1CCC[C@@]2(CCN(C(=O)Nc3cccc(F)c3)C2)C1 ?
SMN2 splice up: inactive

What do the screens show for `CCC(=O)Oc1ccc(/C=C(\C#N)c2nc3ccccc3[nH]2)cc1OC`?
SMN2 splice up: inconclusive; FLuc modulator: 2.69µM

How did COc1cc(-c2csc(C)n2)ccc1O do in these assays?
SMN2 splice up: inactive; Rab9 promoter act: inactive; ELG1 repair inh: inactive; NPC1 prom act: inactive; ELG1 genotox: inactive; FLuc modulator: inactive[2.3 µM]

What do the screens show for `O=C(Nc1ccccn1)c1nc(-c2ccccc2)n(-c2ccccc2)n1`?
SMN2 splice up: inactive; Rab9 promoter act: inactive; ELG1 repair inh: inconclusive; NPC1 prom act: inactive; ELG1 genotox: inactive; FLuc modulator: inactive

What do the screens show for `Clc1ccc(-c2csc(-c3cccnc3)n2)s1`?
Rab9 promoter act: inactive; ELG1 repair inh: inconclusive; NPC1 prom act: inactive; ELG1 genotox: inactive; FLuc modulator: 13µM

Results for CCOC(=O)c1sc(NC(=O)c2cccs2)nc1C ?
SMN2 splice up: inconclusive; Rab9 promoter act: inconclusive; ELG1 repair inh: inconclusive; NPC1 prom act: inconclusive; ELG1 genotox: inconclusive; FLuc modulator: 2.39µM

How did CCCN(CC(=O)Nc1ccccc1C)C(=O)/C=C/c1ccc(OCC)c(OC)c1 do in these assays?
Rab9 promoter act: inactive; ELG1 repair inh: inactive; NPC1 prom act: inactive; ELG1 genotox: inactive; FLuc modulator: inactive

Results for CCOc1cccc(-c2nnc3sc(C4CCCCC4)nn23)c1 ?
SMN2 splice up: inactive; Rab9 promoter act: inactive; ELG1 repair inh: 20.6µM; NPC1 prom act: inactive; ELG1 genotox: inactive; FLuc modulator: inactive

What do the screens show for `Cc1cccc(Nc2nnc(SCC(=O)Nc3ccccc3[N+](=O)[O-])s2)c1`?
SMN2 splice up: inactive; Rab9 promoter act: inactive; ELG1 repair inh: inactive; NPC1 prom act: inactive; ELG1 genotox: inactive; FLuc modulator: 7.57µM

What do the screens show for `Cc1ccc(NC(=O)CN(C)CC(=O)Nc2c(C)cccc2C)c(Br)c1`?
SMN2 splice up: inactive; Rab9 promoter act: inactive; ELG1 repair inh: 7.3µM; NPC1 prom act: inactive; ELG1 genotox: inactive; FLuc modulator: inactive

What do the screens show for `O=C(NN1C(=O)/C(=C/C=C/c2ccco2)SC1=S)c1ccncc1`?
Rab9 promoter act: inactive; ELG1 repair inh: inactive; NPC1 prom act: inactive; ELG1 genotox: inactive; FLuc modulator: 21.3µM

Results for CC(=O)Oc1ccc(C(=O)Nc2cccc(C(=O)c3cccc(NC(=O)c4ccc(OC(C)=O)cc4)c3)c2)cc1 ?
SMN2 splice up: inactive; Rab9 promoter act: inactive; ELG1 repair inh: 23µM; NPC1 prom act: inactive; ELG1 genotox: inactive; FLuc modulator: inactive

Results for COc1ccc(Nc2nnc(SCC3CCCCO3)s2)cc1 (configuration not stated) ?
SMN2 splice up: inactive; Rab9 promoter act: inactive; ELG1 repair inh: inactive; NPC1 prom act: inactive; ELG1 genotox: inactive; FLuc modulator: inconclusive
